In PubChem BioAssay (NCATS):
Values without a mark were called inactive. Records with an inconclusive call do not appear. A call without a number means that no potency is given here. Activity calls are given as the source filed them. Calls follow the shape of the dose curve; as a rule, active = well fitted curve in the direction sought with a large enough effect; inconclusive = small, poorly fitted or top-dose-only effect, or another doubt; inactive = no such curve, though single readings can be large; an effect the other way counts as inactive or inconclusive.

Biological target: Luciferin 4-monooxygenase (Photinus pyralis) (UniProt P08659)
Test: Primary firefly luciferase (FLuc) qHTS assay for identification of artifact compounds. (AID 1845220); also: nearly all actives have a fitted effect of over 60% in size
Details: purified firefly luciferase, luminescence, 5 min; series mostly up to 54.1 µM
Outline: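 Cell-free, 1536-well qHTS. Buffer pH 7.6 with 0.01% Tween-20 and 0.05% BSA; 10 uM D-luciferin, 10 uM ATP; 10 nM P. pyralis luciferase; luminescence after 5 min.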

Compound	outcome	Potency
O=C(Nc1ccn(Cc2c(F)cccc2C(F)(F)F)n1)c1c(F)cccc1F	inactive [at 11.6 µM]	–
COC(=O)C1=C[C@@H](O)[C@@H](O)[C@H](O[C@@H]2O[C@H](CO)[C@@H](O)[C@H](O)[C@H]2OC(=O)/C=C/c2ccccc2)C1	–	inactive
C=C1CCC2C(C)(C(=O)OC)CCCC2(C)C1CCC1=CCOC1=O (stereo not given)	–	inactive
CC(=C\C(C)O)/C=C(\C)C(=O)CC1CC(CC(N)=O)CC(=O)O1 (stereo not given)	–	inactive
C=C(C)[C@@]1(O)C[C@@]2(C)C(=CC1=O)CC[C@@H](O)[C@@H]2C	–	inactive
O=C(OC1C=C(CO)C2C(OC3OC(CO)C(O)C(O)C3O)OC=CC12O)c1ccc(O)cc1 (stereo not given)	–	inactive
COc1cccc(OC)c1-c1ccc(C[C@H](NC(=O)c2c(Cl)cccc2Cl)C(=O)O)cc1	–	inactive
C=CC1(C)CC=C2C(CCC3C(C)(C(=O)O)CCCC23C)C1 (stereo not given)	–	inactive
CC(O)C1CCC2C3CCC4CC(OC5OC(C(=O)O)C(O)C(O)C5O)CCC4(C)C3CCC12C (stereo not given)	–	inactive
CC1(C)CC[C@]2(C(=O)O[C@@H]3O[C@H](CO)[C@@H](O)[C@H](O)[C@H]3O)CC[C@]3(C)C(=CCC4[C@@]5(C)C[C@H](O)[C@H](O[C@@H]6OC[C@@H](O)[C@H](O)[C@H]6O)[C@@](C)(CO)C5CC[C@]43C)C2C1 (stereo not given in full)	inactive [at 11.6 µM]	–
CCC(C)C(=O)O[C@H]1[C@@H](O[C@H]2O[C@H](CO)[C@@H](O)[C@H](O)[C@H]2O)O[C@H](CO)[C@@H](O)[C@@H]1O (stereo not given in full)	–	inactive
C/C=C(\C)C(=O)O[C@H]1C=CC(=O)O[C@H]1/C=C/[C@H](O)[C@@H](C)O	–	inactive
COc1cc(CCCO)ccc1O[C@@H]1O[C@H](CO)[C@@H](O)[C@H](O)[C@H]1O	–	inactive
CCC(C)/C=C(C)/C=C/C1=CC2=C(Cl)C(=O)C(C)(OC(C)=O)C(=O)C2=CN1C(CC(=O)O)C(=O)O (stereo not given)	–	inactive
CN(C)C(=O)C(O)C(Cc1ccccc1)NC(=O)c1cc2cc(Cl)ccc2[nH]1 (stereo not given)	–	inactive
CC1(C)C(=O)N2c3ccccc3C(O)(CC(C(=O)O)n3cnc4ccccc4c3=O)C2N1O (stereo not given)	–	inactive

Tested on: not listed separately
Test: Primary fluorescence-based thiol-reactive (MSTI) qHTS assay for identification of artifact compounds. (AID 1845221); also: nearly all actives have a fitted effect of over 65% in size; also: potency is read from the fitted curve at half-maximal effect;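 as to activity change, negative = thiol reactive: thiol-reactive compounds lower the probe fluorescence signal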
Details: MSTI thiol-reactivity probe, 1 h; series mostly up to 53.8 µM
Outline: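 Compounds were incubated 1 h at room temperature in the dark with the MSTI probe (4 uM) in PBS pH 7.4, 2% DMSO. Signals were normalized between Acetyl-MSTI and MSTI.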

Compound	Potency	activity change, negative = thiol reactive
CC(=O)O[C@@H]1CC2C(C)(C)C(=O)C=C[C@]2(C)C2CC[C@]3(C)C(=CC(=O)[C@@H]3c3ccoc3)[C@@]21C (stereo not given in full)	inactive	–
CC(=O)OC1CC(C(C)(C)O)OC2CCC3(C)OC4=C(C(=O)C=C5C(C)C(OC(C)=O)C6(C)C(C)OC546)C(O)C3C12C (stereo not given)	inactive	–
Cc1ncc(NC(=O)c2ccc(CN3CCN(C)CC3)c(C(F)(F)F)c2)cc1Nc1nccc(-c2cccnc2)n1	inactive	–
CC1C(O)C(O)C2C(C(=O)OCCc3ccc(O)cc3)=COC(O[C@@H]3O[C@H](CO)[C@@H](O)[C@H](O)[C@H]3O)C12 (stereo not given in full)	1.84 µM (active)	–
CC1OC(O[C@@H]2[C@H](O)[C@@H](OC3OC(CO)C(O)C(O)C3O)[C@H](OC(=O)[C@]34CCC(C)(C)C[C@H]3C3=CCC5[C@@]6(C)CC[C@H](O[C@@H]7O[C@H](C(=O)O)[C@@H](O)[C@H](O[C@@H]8OC[C@@H](O)[C@H](O)[C@H]8O)[C@H]7O[C@@H]7O[C@H](CO)[C@H](O)[C@H](O)[C@H]7O)[C@@](C)(C=O)C6CC[C@@]5(C)[C@]3(C)C[C@H]4O)O[C@@H]2C)C(O)C(O)C1OC1OCC(O)C(O)C1O (stereo not given in full)	–	299% [at 6.41 µM]
Cc1cc(CNC(=O)c2cc(C(=O)NCc3ccc(F)c(C)c3)ncn2)ccc1F	inactive	–
C=CC(C)(CCC=C(C)C)O[C@@H]1O[C@H](CO)[C@@H](O)[C@H](O)[C@H]1O (stereo not given in full)	inactive	–
COC(=O)C(CC1(O)c2ccccc2N2C(=O)C(CC(C)C)NC21)n1cnc2ccccc2c1=O (stereo not given)	inactive	–
CC(=O)OCC1OC(O[C@H]2CC[C@@]3(C)C(CC[C@]4(C)C3CC=C3[C@@H]5CC(C)(C)CC[C@]5(C(=O)O)CC[C@]34C)[C@]2(C)CO)C(O)C(O)C1OC1OC(C)C(O)C(OC2OCC(O)C(O)C2O)C1O (stereo not given in full)	–	307% [at 11.5 µM]
FC(F)(F)c1nnc2c(Sc3ccccc3)nc3ccc(Cl)cc3n12	inactive	–
CC(C)(OC1OC(CO)C(O)C(O)C1O)C1CCC(O)(CO)C2CC(=O)C(C)(O)C2C1 (stereo not given)	inactive	–
C[C@@H]1O[C@@H](O[C@H]2[C@H](O[C@H]3[C@H](O[C@H]4CC[C@@]5(C)C(CC[C@]6(C)C5CC=C5[C@@H]7CC(C)(C)C[C@@H](O)[C@]7(C)CC[C@]56C)C4(C)C)O[C@H](C(=O)O)[C@@H](O)[C@@H]3O)O[C@H](C(=O)O)[C@H](O)[C@@H]2O)[C@H](O)[C@H](O)[C@H]1O (stereo not given in full)	–	56.2% [at 11.5 µM]
CC1(C)CC=C(C#Cc2ccccc2)c2cc(/C=C/c3ccc(C(=O)O)cc3)ccc21	inactive	–
CC1CCC2(C(=O)OC3OC(CO)C(O)C(O)C3O)CCC3(C)C(=CCC4C5(C)CCC(O)C(C)(CO)C5CCC43C)C2C1(C)O (stereo not given)	inactive	–
OC[C@H]1O[C@@H](O[C@H]2[C@H](O)[C@@H](CO)O[C@@H](OCc3ccccc3)[C@@H]2O[C@@H]2OC[C@](O)(CO)[C@H]2O)[C@H](O)[C@@H](O)[C@@H]1O	inactive	–
CC1(O)CC(O)C2C(C(=O)O)=COC(OC3OC(CO)C(O)C(O)C3OC(=O)/C=C/c3ccc(O)cc3)C21 (stereo not given)	4.12 µM (active)	–
COc1cc2nc(=NC(=O)c3cccnc3)n3c(c2cc1OC)NCC3	inactive	–
OCC1OC(Oc2cc(O)cc(/C=C/c3ccc(OC4OC(CO)C(O)C(O)C4O)cc3O)c2)C(O)C(O)C1O (stereo not given)	inactive	–
CC(=O)O[C@H]1C[C@@H](O)C(C)(C)C2C[C@@H](OC(C)=O)[C@@]3(C)C4=CCC(C(CO)CC(O)C5OC5(C)C)[C@]4(C)CCC3[C@]21C (stereo not given in full)	inactive	–
CC1OC(O[C@H]2CC[C@@]3(C)C(CC[C@]4(C)C3CC=C3C5CC(C)(C)CC[C@]5(C(=O)OC5OC(CO)C(OC6OCC(OC7OCC(O)C(O)C7O)C(O)C6O)C(O)C5O)CC[C@]34C)C2(C)C)C(O)C(O)C1OC1OC(CO)C(O)C(OC2OC(CO)C(O)C(O)C2O)C1O (stereo not given in full)	–	250% [at 11.5 µM]

Compound	Potency	activity change, negative = thiol reactive
O=C1C(Cl)=C(N2CCOCC2)C(=O)N1c1ccc(Cl)c(Cl)c1	inactive	–
COC(=O)C1=COC(O[C@@H]2O[C@H](COC(=O)/C=C/c3ccc(O)cc3)[C@@H](O)[C@H](O)[C@H]2O)C2C(CO)=CCC12 (stereo not given in full)	inactive	–
C[C@@H]1O[C@@H](O[C@H]2[C@H](OC(=O)[C@]34CCC(C)(C)C[C@H]3C3=CCC5[C@@]6(C)CC[C@H](O[C@@H]7O[C@H](CO[C@@H]8OC[C@H](O)[C@H](O)[C@H]8O[C@@H]8OC[C@@H](O)[C@H](O)[C@H]8O)[C@@H](O)[C@H](O)[C@H]7O)C(C)(C)C6CC[C@@]5(C)[C@]3(C)C[C@H]4O)O[C@H](CO)[C@@H](O)[C@@H]2O)[C@H](O[C@@H]2O[C@H](CO)[C@@H](O)[C@H](O)[C@H]2O)[C@H](O)[C@H]1O[C@@H]1OC[C@@H](O)[C@H](O[C@@H]2OC[C@@H](O)[C@H](O)[C@H]2O)[C@H]1O (stereo not given in full)	–	385% [at 6.41 µM]
O=C(Nc1ccn(Cc2c(F)cccc2C(F)(F)F)n1)c1c(F)cccc1F	–	27.2% [at 11.5 µM]
COC(=O)C1=C[C@@H](O)[C@@H](O)[C@H](O[C@@H]2O[C@H](CO)[C@@H](O)[C@H](O)[C@H]2OC(=O)/C=C/c2ccccc2)C1	inactive	–
C=C1CCC2C(C)(C(=O)OC)CCCC2(C)C1CCC1=CCOC1=O (stereo not given)	inactive	–
CC(=C\C(C)O)/C=C(\C)C(=O)CC1CC(CC(N)=O)CC(=O)O1 (stereo not given)	inactive	–
C=C(C)[C@@]1(O)C[C@@]2(C)C(=CC1=O)CC[C@@H](O)[C@@H]2C	inactive	–
O=C(OC1C=C(CO)C2C(OC3OC(CO)C(O)C(O)C3O)OC=CC12O)c1ccc(O)cc1 (stereo not given)	3.27 µM (active)	–
COc1cccc(OC)c1-c1ccc(C[C@H](NC(=O)c2c(Cl)cccc2Cl)C(=O)O)cc1	inactive	–
C=CC1(C)CC=C2C(CCC3C(C)(C(=O)O)CCCC23C)C1 (stereo not given)	inactive	–
CC(O)C1CCC2C3CCC4CC(OC5OC(C(=O)O)C(O)C(O)C5O)CCC4(C)C3CCC12C (stereo not given)	inactive	–
CC1(C)CC[C@]2(C(=O)O[C@@H]3O[C@H](CO)[C@@H](O)[C@H](O)[C@H]3O)CC[C@]3(C)C(=CCC4[C@@]5(C)C[C@H](O)[C@H](O[C@@H]6OC[C@@H](O)[C@H](O)[C@H]6O)[C@@](C)(CO)C5CC[C@]43C)C2C1 (stereo not given in full)	–	298% [at 11.5 µM]
CCC(C)C(=O)O[C@H]1[C@@H](O[C@H]2O[C@H](CO)[C@@H](O)[C@H](O)[C@H]2O)O[C@H](CO)[C@@H](O)[C@@H]1O (stereo not given in full)	inactive	–
C/C=C(\C)C(=O)O[C@H]1C=CC(=O)O[C@H]1/C=C/[C@H](O)[C@@H](C)O	inactive	–
COc1cc(CCCO)ccc1O[C@@H]1O[C@H](CO)[C@@H](O)[C@H](O)[C@H]1O	16.5 µM (active)	–
CCC(C)/C=C(C)/C=C/C1=CC2=C(Cl)C(=O)C(C)(OC(C)=O)C(=O)C2=CN1C(CC(=O)O)C(=O)O (stereo not given)	0.733 µM (active)	–
CN(C)C(=O)C(O)C(Cc1ccccc1)NC(=O)c1cc2cc(Cl)ccc2[nH]1 (stereo not given)	inactive	–
CC1(C)C(=O)N2c3ccccc3C(O)(CC(C(=O)O)n3cnc4ccccc4c3=O)C2N1O (stereo not given)	inactive	–
